Each structure is given as a SMILES string. Active and inactive are the calls of the source. Unless noted, the rule behind the calls is not given here.

The test system of experiment [1] is XIP peptide (Xip251-270) binding. Nature of the experiment: small-molecule binders of XIP peptide, primary screen, biochemical, small-molecule microarray, fluorescence 635/667 nm, 0.1 µg/mL protein (AID 1182). The settings on record: fluorescent protein binding, 635 nm, higher = more signal, called active from +8 up or from −8 down.
A further experiment concerns XIP peptide (Xip251-270). Description: small-molecule binders of XIP peptide, primary screen, biochemical, small-molecule microarray, fluorescence 635/667 nm, 0.5 µg/mL protein (AID 1183). The settings on record: small-molecule microarray binding, fluorescence 635 nm; higher = more signal.
Experiment [2] is described as follows: Plasmodium falciparum growth inhibition, primary screen, strain 3D7, DAPI fluorescence, 100 nL (AID 1184).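 Note: parasites grown inside human red blood cells in medium with human serum.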 The settings on record: P. falciparum 3D7 growth, 3 d, higher = more signal.
Experiment [3] deals with Homeobox protein Hox-A13 (Mus musculus) (UniProt Q62424). Nature of the experiment: inhibitors of HoxA13-DNA binding, primary screen, biochemical, fluorescence polarization, labeled oligonucleotide (AID 1185). Conditions: 15 min, higher = more signal, called active from +8 up or from −8 down. A general note: Polarisation of emitted light reports the rotation of a fluorescent probe.

Experiment [4] can be described thus: inhibitors of hydroxyurea-induced Chk1 phosphorylation, primary screen, imaging, HeLa, phospho-Chk1 antibody, percent positive cells (AID 1186). Conditions: hydroxyurea-induced phospho-Chk1 immunofluorescence imaging, higher = more signal.
Experiment [5] can be described thus: inhibitors of hydroxyurea-induced Chk1 phosphorylation, primary screen, imaging, HeLa, phospho-Chk1 nuclear intensity (AID 1187). The settings on record: hydroxyurea-induced phospho-Chk1 immunofluorescence imaging, higher = more signal.

Chain of Homeobox protein Hox-A13 (Mus musculus) (Q62424 whole entry, looked up): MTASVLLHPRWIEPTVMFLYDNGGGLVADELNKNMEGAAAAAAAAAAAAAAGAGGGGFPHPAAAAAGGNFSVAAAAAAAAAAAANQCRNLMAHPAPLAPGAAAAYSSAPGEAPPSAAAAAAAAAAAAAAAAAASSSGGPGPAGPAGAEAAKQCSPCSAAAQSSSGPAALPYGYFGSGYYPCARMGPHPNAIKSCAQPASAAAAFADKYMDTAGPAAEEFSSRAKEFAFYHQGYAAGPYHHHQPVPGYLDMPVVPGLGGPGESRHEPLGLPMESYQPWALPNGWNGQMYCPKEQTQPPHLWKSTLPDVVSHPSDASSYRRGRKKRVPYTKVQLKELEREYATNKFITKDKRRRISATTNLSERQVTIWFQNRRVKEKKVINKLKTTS

As for `COc1ccc(NN2C(C(O)c3ccccn3)C=CC3C(=O)N(C4CCCCC4)C(=O)C32)cc1` (configuration not stated), the composite z-score in experiment [1] was -0.136 (inactive); in the experiment with XIP peptide (Xip251-270), 0.913. The z-score was -0.408 in experiment [2], -4.39 (inactive) in experiment [3], -0.773 (inactive) in experiment [4] and -0.488 (inactive) in experiment [5].

For the compound `CN(C)CCCN1C(=O)[C@@]2(c3ccc([N+](=O)[O-])cc3)CC(=O)N(CC34CC5CC(CC(C5)C3)C4)[C@@H]2c2ccc(CO)cc21`, the composite z-score in experiment [1] was -0.0347 (inactive); in the experiment with XIP peptide (Xip251-270), 0.35. The z-score is -0.428 in experiment [2], -2.47 (inactive) in experiment [3], -0.411 (inactive) in experiment [4] and -0.112 (inactive) in experiment [5].

On to `Cc1ccc(C(C)CC(O)C2C=CC3C(=O)N(c4ccccc4)C(=O)C3N2Nc2ccc(C(C)C)cc2)o1` (configuration not stated), for which the composite z-score in experiment [1] is 0.195 (inactive); with XIP peptide (Xip251-270), 0.691. The z-score in experiment [2] was 0.0472; in experiment [3], -3.2 (inactive); in experiment [4] it was 0.527 (inactive); in experiment [5] it was 0.482 (inactive).

Regarding `CC(C)C(=C=CC[C@H](O)c1ccc(OCCO)cc1)C[C@H](O)c1cc(Cl)cc(Cl)c1O`, the results for the composite z-score (in experiment [1]; in the experiment on XIP peptide (Xip251-270)) were 0.263 (inactive) and 0.746, respectively. The z-score was -2.74 in experiment [2], -1.35 (inactive) in experiment [3], -0.289 (inactive) in experiment [4] and 0.18 (inactive) in experiment [5].

Take `O=c1cccc(-c2cccc(Cl)c2)o1`: the figures for the composite z-score (in experiment [1]; in the experiment with XIP peptide (Xip251-270)) were 0.165 (inactive) and 0.108, respectively. Further, the z-score in experiment [2] is 0.204; in experiment [3], -0.814 (inactive); in experiment [4] it was 0.0366 (inactive); in experiment [5] it was -0.411 (inactive).

On to `COCCOC(=O)N1C(=O)[C@@]2(c3ccccc31)[C@H](C(=O)N1CCN(c3ncccn3)CC1)[C@H]1C(=O)O[C@H](c3ccccc3)[C@H](c3ccccc3)N1[C@@H]2c1ccc(OCCO)cc1`, for which the composite z-score in experiment [1] is 0.707 (inactive); in the experiment with XIP peptide (Xip251-270) it was 0.791. Moreover, the z-score in experiment [2] was -1.93; in experiment [3], -0.387 (inactive); in experiment [4], 0.065 (inactive); in experiment [5], 0.182 (inactive).

In the case of `COCCOC(=O)N1C(=O)[C@@]2(c3cc(C#CC4=CCCCC4)ccc31)[C@H](c1ccc(O)cc1)N1[C@H](c3ccccc3)[C@H](c3ccccc3)OC(=O)[C@H]1[C@@H]2C(=O)Nc1nc2ccccc2s1`, the composite z-score in experiment [1] is 0.863 (inactive); in the experiment on XIP peptide (Xip251-270) it was 0.843. In addition, the z-score was -1.32 in experiment [2], 1.05 (inactive) in experiment [3], 0.0256 (inactive) in experiment [4] and 0.125 (inactive) in experiment [5].

For the compound `COCCOC(=O)N1C(=O)[C@@]2(c3cc(C#CC4=CCCCC4)ccc31)[C@H](C(=O)N1CCN(c3ncccn3)CC1)[C@H]1C(=O)O[C@H](c3ccccc3)[C@H](c3ccccc3)N1[C@@H]2c1ccc(O)cc1`, the composite z-score in experiment [1] is 0.481 (inactive); in the experiment on XIP peptide (Xip251-270), 0.685. Besides, the z-score in experiment [2] was -1.29; in experiment [3], 0.446 (inactive); in experiment [4], 0.247 (inactive); in experiment [5] it was 0.0658 (inactive).

As for `COCCOC(=O)N1C(=O)[C@@]2(c3ccccc31)[C@H](c1ccc(OCCO)cc1)N1[C@H](c3ccccc3)[C@H](c3ccccc3)OC(=O)[C@H]1[C@@H]2C(=O)Nc1nc2ccccc2s1`, the values for the composite z-score (in experiment [1]; with XIP peptide (Xip251-270)) were 1.72 (inactive) and 0.745, respectively. Also, the z-score in experiment [2] is -0.365; in experiment [3] it was 0.0267 (inactive); in experiment [4], -0.0021 (inactive); in experiment [5] it was -0.178 (inactive).

As for `CC=CC(O)C1C=CC2C(=O)N(c3ccccc3)C(=O)C2N1Nc1ccc([N+](=O)[O-])cc1` (configuration not stated), the composite z-score is 0.542 (inactive) in experiment [1] and 0.135 in the experiment on XIP peptide (Xip251-270). The z-score in experiment [2] was 1.01; in experiment [3] it was -3.01 (inactive); in experiment [4], -0.263 (inactive); in experiment [5], -0.973 (inactive).

`COCCCNC(=O)[C@]1(Cc2ccccc2N=[N+]=[N-])N=C(c2ccc(OCCCO)cc2)O[C@@H]1c1ccccc1N=[N+]=[N-]`: the composite z-score is -0.207 (inactive) in experiment [1] and 0.538 in the experiment on XIP peptide (Xip251-270). For the same compound, the z-score in experiment [2] is -2.11; in experiment [3], -1.51 (inactive); in experiment [4] it was -0.553 (inactive); in experiment [5], -0.627 (inactive).

As to `C[C@@H](OCc1ccccc1)C1NC(=O)[C@@]23C(=O)N[C@@H](Cc4ccccc4)C2[C@H](C)[C@@]2(C)O[C@H]2C3/C=C/C/C=C\CNC(=O)CNC1=O` (some centres not stated), the composite z-score was -0.153 (inactive) in experiment [1] and -0.796 in the experiment with XIP peptide (Xip251-270). In addition, the z-score is -0.748 in experiment [2], -7.11 (inactive) in experiment [3], 0.631 (inactive) in experiment [4] and 0.734 (inactive) in experiment [5].

As to `CC(C)N1CC=CC23O[C@@H]4C=CCOC(=O)[C@@H]4[C@H]2C(=O)N(C(C)CO)[C@@H]3C1=O` (some centres not stated), the composite z-score was -0.409 (inactive) in experiment [1] and 0.291 with XIP peptide (Xip251-270). Moreover, the z-score in experiment [2] was 0.383; in experiment [3] it was -3.67 (inactive); in experiment [4], 0.113 (inactive); in experiment [5] it was -0.0881 (inactive).

With `CC1CC/C=C\[C@H]2OC34C=CCN(C(C)C)C(=O)[C@H]3N(CCCCCO)C(=O)[C@@H]4C2C(=O)O1` (some centres not stated), the composite z-score in experiment [1] is -0.572 (inactive); in the experiment with XIP peptide (Xip251-270) it was -1.17. The z-score in experiment [2] was 1.17; in experiment [3], -3.89 (inactive); in experiment [4], 0.453 (inactive); in experiment [5] it was 0.532 (inactive).

Regarding `C=CCOC(=O)[C@@H]1[C@H]2C(=O)O[C@H](c3ccccc3)[C@H](c3ccccc3)N2[C@H](c2ccc(OCCOC(=O)[C@H]3C[C@H]4C(=O)N[C@@H](CC(C)C)C(=O)N4[C@H]3c3ccc(O)cc3)cc2)[C@@]12C(=O)Nc1ccc(I)cc12`, the results for the composite z-score (in experiment [1]; with XIP peptide (Xip251-270)) were 0.234 (inactive) and 0.828, respectively. Further, the z-score in experiment [2] is -1.79; in experiment [3], 0.981 (inactive); in experiment [4] it was -0.25 (inactive); in experiment [5], -0.115 (inactive).

`C=C(CCCC)C(=O)CC[C@@H](OC(=O)c1ccccc1-c1ccccc1C(=O)O)c1cccc(OCCO)c1`: the composite z-score in experiment [1] is 1.03 (inactive); in the experiment on XIP peptide (Xip251-270) it was 0.204. Besides, the z-score in experiment [2] was -2.46; in experiment [3] it was -5.72 (inactive); in experiment [4], 0.456 (inactive); in experiment [5], 0.408 (inactive).

Consider `C=CCOC(=O)[C@H]1[C@@H]2C(=O)O[C@@H](c3ccccc3)[C@@H](c3ccccc3)N2[C@@H](c2ccc(OCCOC(=O)[C@H]3C[C@H]4C(=O)N[C@@H](Cc5ccccc5)C(=O)N4[C@H]3c3ccc(O)cc3)cc2)[C@]12C(=O)Nc1ccc(I)cc12`, for which the composite z-score in experiment [1] was 0.451 (inactive); in the experiment with XIP peptide (Xip251-270) it was 0.768. Moreover, the z-score in experiment [2] was -1.62; in experiment [3], 1.21 (inactive); in experiment [4], -0.688 (inactive); in experiment [5], -0.476 (inactive).

These data come from PubChem BioAssay.
